Data on 40 compounds can be found in PubChem BioAssay AID652016 (National Center for Advancing Translational Sciences (NCATS), 2013).

Records with an inconclusive call do not appear. Entries that show only a call come without a potency. Activity calls are given as the source filed them. Calls follow the shape of the dose curve; as a rule, active = well fitted inhibition curve with a large enough effect; inconclusive = small, poorly fitted or top-dose-only effect; inactive = flat fitted curve, though single readings scatter.
Potency is read from the fitted curve at half-maximal effect.

The target of this test is Luciferin 4-monooxygenase (Photinus pyralis) (UniProt P08659). The test is described as follows: qHTS Assay for Inhibitors of Firefly Luciferase from the GSK Published Protein Kinase Inhibitor Set. Conditions: purified firefly luciferase, luminescence inhibition; series mostly up to 57.5 µM. From the text: FLuc (firefly luciferase) is the prototypical bioluminescent reporter gene from Photinus pyralis.[1] The enzyme catalyzes the oxidation luciferin via luciferin-AMP to produce light. FLuc is used in cell-based reporter gene-based assays for screening small molecule chemical libraries. However, small molecule luciferase inhibitors present in most large chemical libraries are often enriched in the output of high throughput screens using this reporter sometimes complicating interpretation and candidate selection.
Chain of Luciferin 4-monooxygenase (Photinus pyralis) (P08659 whole entry, looked up): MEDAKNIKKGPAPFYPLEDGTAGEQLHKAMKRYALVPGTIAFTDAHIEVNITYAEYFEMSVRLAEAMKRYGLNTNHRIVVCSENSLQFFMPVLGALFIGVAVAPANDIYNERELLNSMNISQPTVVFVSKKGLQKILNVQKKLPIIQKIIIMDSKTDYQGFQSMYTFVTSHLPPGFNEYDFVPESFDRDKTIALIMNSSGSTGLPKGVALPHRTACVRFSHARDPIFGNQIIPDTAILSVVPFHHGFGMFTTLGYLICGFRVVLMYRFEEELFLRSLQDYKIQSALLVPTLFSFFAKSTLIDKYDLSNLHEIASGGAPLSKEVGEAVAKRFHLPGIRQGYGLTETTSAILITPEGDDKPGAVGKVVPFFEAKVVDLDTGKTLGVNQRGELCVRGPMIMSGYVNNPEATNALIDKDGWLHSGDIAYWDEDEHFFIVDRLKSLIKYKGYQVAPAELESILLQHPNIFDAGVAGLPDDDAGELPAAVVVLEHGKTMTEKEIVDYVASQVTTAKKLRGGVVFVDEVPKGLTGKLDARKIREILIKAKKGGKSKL
RLuc is a bioluminescent reporter gene luciferase from Renilla reniformis, also known as the sea pansy. RLuc uses the luciferin substrate coelenterazine. RLuc is often used in combination with the nonhomologous luciferase FLuc (firefly luciferease) as a trasfection or pathway normalization control. Recently, non-homologous reporters have been described for high throughput screening 'coincidence' reporter gene strategies.
1. Fan F, Wood KV (2007) Bioluminescent assays for high-throughput screening. Assay Drug Dev Technol 5: 127-136.
2. Thorne N, Inglese J, Auld DS (2010) Illuminating insights into firefly luciferase and other bioluminescent reporters used in chemical biology. Chem Biol 17: 646-657.
3. […] Chem Biol 19: 1060-1072.
4. Michelini E, Cevenini L, Mezzanotte L, Coppa A, Roda A (2010) Cell-based assays: fuelling drug discovery. Anal Bioanal Chem 398: 227-238.
5. Cheng KC, Inglese J (2012) A coincidence reporter-gene system for high-throughput screening. Nat Methods 9: 937.
Biochemical firefly luciferase enzyme assay
NCGC Assay Protocol Summary:
Reagents: 50mM Tris acetate, pH 7.5; 10mM Mg acetate; 10uM D-luciferin (Sigma #L9504); 10uM ATP; 0.01% Tween-20; 0.05% BSA; 10nM P. pyralis luciferase (Sigma #L9506)
Control compounds used were two known firefly luciferase inhibitors (compounds (2) and (5) in Auld et al., 2010), and DMSO.
Three microliters containing firefly luciferase substrates in buffer (final concentrations: 50mM Tris acetate, pH 7.5, 10mM Mg acetate, 0.01% Tween-20, 0.05% BSA, 10uM D-luciferin, and 10uM ATP) are dispensed into each well of a Greiner white, solid-bottom 1536-well format plate using a flying reagent dispenser (FRD). These assay plates were then treated with 23nL of compound or DMSO using a Kalypsys pin tool, which allows for delivery of a 7-point interplate titration of each compound to the assay plates (quantitative HTS), with final compound concentrations ranging from approximately 60uM to 300pM. One microliter of firefly luciferase in 50mM Tris-acetate buffer was then delivered by FRD to each well for a final enzyme concentration of 10nM. Luciferase activity was then measured using an Envision plate reader (PerkinElmer), with an average incubation time of 5 min.
In the case of `NS(=O)(=O)c1ccc(N=Nc2c(O)[nH]c3cccc(CCc4ccncc4)c23)cc1`, the Potency entry was “inactive”. For the compound `O=C(Nc1n[nH]c2cc(-c3ccccc3)ccc12)C1CC1`, the Potency is 18.3 µM (active). To `Fc1cccc(COc2ccc(Nc3ncnc4sc(-c5cccs5)cc34)cc2Cl)c1` belongs “inactive”; to `COc1cc(C=NNc2ncnc3c2cnn3-c2ccccc2)ccc1O`, “inactive”; to `N#Cc1ccc(Oc2nccc(-c3c(-c4ccc(F)cc4)ncn3C3CCNCC3)n2)cc1`, “inactive”. Take `Cc1cccc(-c2[nH]ncc2-c2ccc3ncccc3n2)n1`: the Potency result was “inactive”. To `Cc1cc(O)cc(C)c1C=Cc1cncc(C(=O)OC(C)(C)C)c1` belongs “inactive”; to `Nc1nc(-c2ccccn2)c(-c2ccc3ncccc3n2)s1`, 32.6 µM (active); to `c1ccc(-c2nc3n(c2-c2ccc4c(c2)OCO4)CCC3)nc1`, “inactive”. Take `Fc1ccc(-c2c(-c3ccncc3)nc3n2CCS3)cc1`: the Potency entry was “inactive”.

As for `Nc1nccc(-c2c(-c3ccc(F)cc3)ncn2CCCN2CCOCC2)n1`, the Potency entry was “inactive”.

For `Nc1ncc(-c2cccc(S(N)(=O)=O)c2)c2scc(-c3ccc(F)c(Cl)c3)c12`, the Potency result is “inactive”.

Regarding `COc1cccc(-c2c[nH]c3c(NN=Cc4ccncc4)ncnc23)c1`, the Potency was 5.8 µM (active). To `CC(Oc1cc(-n2cnc3ccc(OC4CCN(C)CC4)cc32)sc1C(N)=O)c1ccccc1Cl` (stereo not given) belongs “inactive”; to `Cc1cc(-c2ccccn2)cc(C)c1C=Cc1cncc(-c2nn[nH]n2)c1`, “inactive”; to `NC(=O)c1ccc(-c2nc(-c3ccc4c(c3)OCO4)c(-c3ccccn3)[nH]2)cc1`, “inactive”. For `COc1cc(Nc2ncc(-c3ccccc3)o2)cc(OC)c1OC`, the Potency entry is “inactive”. The result for `CS(=O)(=O)CCNCc1nc(-c2ccc3ncnc(Nc4ccc(OCc5cccc(C(F)(F)F)c5)cc4)c3c2)cs1` reads “inactive”.

Consider `CN1CCC(n2cnc(-c3ccc(F)cc3)c2-c2ccnc(Nc3ccccc3)n2)CC1`, for which the Potency entry was “inactive”. Consider `CC(C)c1ccc(-c2cc(-c3cn[nH]c3-c3ccccn3)ccn2)cc1`, for which the Potency result was “inactive”. To `Cc1ccc2c(-c3ccnc(Nc4ccc5c(c4)OCCO5)n3)c(-c3ccc(C(F)(F)F)cc3)nn2n1` belongs “inactive”; to `CCS(=O)(=O)c1ccc(OC)c(Nc2ncc(-c3cccc(F)c3)o2)c1`, “inactive”; to `COC(=O)c1ccc2c(c1)/C(=C/c1cc(Br)c(O)c(Br)c1)C(=O)N2`, 20.6 µM (active). The result for `Cc1nnc(-c2cccc(-c3ccc(C(=O)NCC4CC4)cc3)c2)o1` reads “inactive”; that for `CCN1CCC(CC(=O)Nc2n[nH]c3nc(-c4cccs4)c(Br)cc23)CC1`, “inactive”.

Consider `NC(=O)c1sc(-n2cnc3cc(C(F)(F)F)ccc32)cc1OCc1ccccc1Br`, for which the Potency entry is “inactive”. As to `Fc1ccc(-c2ncn(C3CCNCC3)c2-c2ccnc(Oc3ccc(Oc4ccccc4)cc3)n2)cc1`, the Potency result was “inactive”. Take `CCCN1CCC=C(c2ccc(Nc3nc(Nc4ccccc4C(N)=O)c4cc[nH]c4n3)c(C)c2)C1`: the Potency entry was “inactive”. As for `CCn1c(-c2nonc2N)nc2ccccc21`, the Potency result was “inactive”.

As for `COc1ccc2cc(-c3c(-c4ccncc4)nc(-c4ccc(S(C)=O)cc4C)n3C)ccc2c1` (stereo not given), the Potency result was “inactive”.

Consider `CCCN1CCC(c2ccc(Nc3nc(Nc4cc(F)ccc4C(N)=O)c4cc[nH]c4n3)c(OC)c2)CC1`, for which the Potency result is “inactive”.

Take `COc1ccc(Nc2ncc(-c3ccccc3)o2)cc1OC`: the Potency is 5.8 µM (active). To `Cc1cc(Cl)cc2c(N=Nc3ccc(S(N)(=O)=O)cc3)c(O)[nH]c12` belongs “inactive”.

As to `CCn1c(-c2nonc2N)nc2ccc(F)cc21`, the Potency entry was “inactive”. The result for `c1ccc(Cc2nc3ccc(Nc4ncnc5ccccc45)cc3[nH]2)cc1` reads 16.3 µM (active).

With `NC(=O)c1ccc2c(-c3ccnc(NCCCO)n3)c(-c3ccc(F)cc3)nn2c1`, the Potency result is “inactive”. The result for `COc1cc2c(cc1Nc1nc(N3CCc4ccccc43)c3cc[nH]c3n1)N(C(=O)CN(C)C)CC2` reads “inactive”; that for `CNC(=O)c1cncc(C=Cc2ccccc2Cl)c1`, 9.19 µM (active); that for `COc1cc(Nc2nccc(-c3cnn4ncccc34)n2)cc(OC)c1`, “inactive”. The result for `NS(=O)(=O)c1ccc(N=Nc2c(O)[nH]c3ccc(C(=O)NCCc4cnc[nH]4)cc23)cc1` reads “inactive”.
